Assay outcomes from PubChem BioAssay.
The sample as a whole holds a higher share of hits than the screen did.
Pf Dd2 growth = Plasmodium falciparum Dd2 growth inhibition; P. falciparum Dd2 growth, SYBR Green, 72 h; Potency, µM (doses to about 28.9 µM), inactives show at the top dose activity, negative = inhibition, hits mostly inhibitors; 4.3% of 120,000 active; active = well fitted inhibition curve with a large enough effect;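 note: plate controls were DMSO vehicle for no effect and reference drug for full effect; nearly all actives have a fitted effect of over 65% in size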
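Infected erythrocytes (Dd2, 0.3% parasitemia, 2.5% hematocrit final) are added to compound in RPMI-1640/Albumax II medium, grown 72 h at 37C in low oxygen, then lysed with saponin/Triton-X containing SYBR Green and read by fluorescence.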
Starred values were filed as active, the others as inactive; i = inactive; [ ] = another dose, or the depositor's remark. Potency is the fitted concentration of half-maximal effect.

SMILES | Pf Dd2 growth
CCOc1cc(C(=O)N2CCC(Cc3nc(-c4ccc(F)cc4)no3)CC2)cc(OCC)c1OCC | -13%
CCCCCC(=O)N1CC[C@@H](CC(=O)N(C)CC#N)[C@@H](CC)C1 | -6%[44.1 µM]
COc1cccc(CN2CCC3(C2)NC(=O)c2ccccc2O3)c1 (stereo unspecified) | 13µM*
O=C(c1ccccc1)N1CCC2(CC1)CN[S+](=O)([O-])c1cccnc1O2 | 13%
Cc1cccc(CNC(=O)CN2CC(C)Sc3ccccc32)c1 (stereo unspecified) | -10%
COc1ccc(C(=O)Nc2ccc(-c3noc([C@@H]4CCCN4Cc4c[nH]c5ccccc45)n3)cn2)cc1 | 7.9µM*
O=C(CCc1ccccc1)N1CCC2(CC1)N=C(c1cccc(Br)c1)NO2 | -20%
COc1ccc(C(=O)N2C[C@@H]3C[C@H](C2)c2ccc(NS(=O)(=O)c4ccc(NC(C)=O)cc4)c(=O)n2C3)cc1 | -16%
c1ccc(-c2noc(-c3cncnc3Nc3ccc4c(c3)OCO4)n2)cc1 | 5.6µM*
CCC1(N2CCN(C(=O)c3ccc(C(F)(F)F)cc3)CC2)CCN(S(C)(=O)=O)C1 (stereo unspecified) | -11%
COCCC1(NS(C)(=O)=O)CCN(C(=O)c2ccc(OC)nc2)CC1 | 28%
CCCn1c2ccccc2c2cnn(CC(=O)N3CCC(C)CC3)c(=O)c21 | i
Cc1cc(C(=O)N2C[C@@H](CO)[C@H](c3ccccn3)C2)nn1C | 27%
COc1ccccc1CCNC(=O)[C@@H]1CNC[C@H]1COc1cccnc1 | i
COc1ccccc1CNC(=O)c1ccc2c(c1)N(Cc1cc(C)ccc1C)C(=O)c1ccccc1S2 | 2.5µM*
CC(=O)N(Cc1cccnc1)c1nc2ccc(F)cc2s1 | 7%
COc1ncccc1CNC[C@H]1O[C@@H]2C[C@@H](CC(=O)NCc3nccn3C)O[C@@H]2[C@@H]1O | -5%[44.1 µM]
Cc1nc(CN2Cc3nc(Nc4ccc(C(F)(F)F)cc4)ccc3OCC2=O)cs1 | 11µM*
COc1ccc(-c2ncc3c(n2)OCCN(Cc2ccccc2)C3=O)cc1 | 1.3µM*
Cc1ccc(-c2noc([C@@H]3CCCN3C(=O)c3ccc(Cl)cc3)n2)cc1 | 16%
CCN(CC)S(=O)(=O)c1ccc2oc(C(=O)NCc3ccccc3OC)c(C)c2c1 | 7.9µM*
COc1ccc(Cl)cc1NC(=O)c1c(NCc2cccs2)sc2c1CCC(C)C2 (stereo unspecified) | 13µM*
O=C(O)c1cc(-c2ccc3c(c2)OCCO3)cc(S(=O)(=O)N2CCOCC2)c1 | 8%
Cc1ccsc1CN1CCc2n[nH]c(=O)n2CC1 | i
O=C(c1cccs1)N1CCc2n[nH]c(=O)n2CC1 | 9%
SMILES | Pf Dd2 growth
Cc1ccc(-n2c(C3CCN(C(=O)c4ccccc4F)CC3)n[nH]c2=O)cc1 | -20%
Cc1ccc(NC(=O)CC2=C3CCCCC3N(C)C2=O)cc1 (stereo unspecified) | -26%
COC(=O)c1ccc2c(c1)N(CC(=O)Nc1ccc(OC)c(Cl)c1)C(=O)c1ccccc1S2 | i
COc1cccc(-c2ccc(-c3nc(C4CCOC4)no3)o2)c1 (stereo unspecified) | -6%
Cc1nc(CN2C(=O)OC3(CCN(C(=O)c4cccnc4)CC3)C2(C)c2ccccc2)cs1 (stereo unspecified) | -19%
CCc1noc(-c2cn(C3CCN(C(=O)c4ccc(C)c(F)c4)CC3)nn2)n1 | -1%
COc1ccc(-c2nc(C3CC(=O)N(c4ccc(F)cc4)C3)no2)cc1F (stereo unspecified) | 53%
COc1ccc(C2Cn3cnc(C(=O)N4CCC(C(=O)NCc5cccnc5)CC4)c3CO2)cc1 (stereo unspecified) | i
CCCCN1C(=O)C(O)(c2c(C)[nH]c3ccccc23)c2ccccc21 (stereo unspecified) | -9%
Cn1cc(CN2C[C@H](C(=O)Nc3ccccc3)C[C@@H]2c2cccc(C(F)(F)F)c2)cn1 | -21%[44.1 µM]
O=[S+]1([O-])NCC2(CCN(CC3CCOCC3)CC2)Oc2ncccc21 | 3%
CC(=O)Nc1ccc(CN2CCCC3(Cc4ccccc4CNC3=O)C2)cc1 (stereo unspecified) | -16%
CCc1ccccc1NC(=O)Cn1nc2n(c1=O)CCCC2 | -6%
O=C(NCc1ccccc1)NC1CCN(C(=O)N2CC3CC(C2)[C@H]2CCCC(=O)N2C3)CC1 (stereo partly specified) | 4%
COc1cccc(-n2c(-c3ccccc3F)nc3c(cnn3-c3ccc(C)cc3)c2=O)c1 | 8.9µM*
CN(Cc1ccccn1)Cc1ccccc1C(F)(F)F | -17%[44.1 µM]
Cc1cccc(-n2nnnc2S(C)(=O)=O)c1 | 11µM*
O=C(Cc1ccsc1)N1CCC2(CC1)CC(N(Cc1ccccc1)C1CC1)CCO2 (stereo unspecified) | -9%
CN(C)CCN(C)CC[C@H]1CN(C(=O)Cc2ccccc2)CC[C@H]1CC(=O)O | 0%[44.1 µM]
Cc1ccc(CN2CCC3(CC2)CC(c2cccnc2)=NO3)cc1 | i
NCc1cccc(-c2ccccc2F)c1 | 11µM*
Cc1c(-c2ccccc2F)[nH]c2ccc(CNC(=O)CCN3CCCO3)cc12 | i
CCN(CC)C(=O)C[C@@H]1c2nc(NC(=O)C3CCC3)sc2C[C@@H]2[C@](C)(CO)[C@H](O)CC[C@]21C | 7.1µM*
COc1ccc(CN2CC(Oc3ccc(F)cc3C)C2)cc1 | 11µM*
Cn1c(=O)[nH]cc(CC(=O)N2C[C@H](C3CC3)[C@@H](N)C2)c1=O | -6%
SMILES | Pf Dd2 growth
CCn1cc(C(=O)N2CCOc3c(O)cc(-c4ccccc4C)cc3C2)cn1 | 13µM*
CN(C)C(=O)c1nc(-c2cccc(F)c2)c2cnccn12 | i
COc1cccc(CNC(=O)[C@@H]2C[C@@H](O)CN2C2CCN(C(=O)Cc3ccc(Cl)cc3)CC2)c1 | 13µM*
CS(=O)(=O)c1ccc(CN2CCCC(Cc3nc4ccccc4[nH]3)C2)cc1 (stereo unspecified) | i
CCOCCOC1CCN(C(=O)c2ccc3cc[nH]c3c2)CC1 | 27%
CCOC(=O)c1cnc2c(ccc3ccccc32)c1Nc1cccc(OC)c1 | 51%
CCN(CC)c1cc(CCC(=O)O)ccn1 | 53%
O=C(Cc1ccsc1)NCc1nnc2ccc(-c3ccccc3)nn12 | 3%
O=C(Nc1ccccc1)N1CCCC(CN2CCOCC2)CC1 (stereo unspecified) | i
CC(C)Oc1ccc(CNC(=O)Cn2c(-c3cccs3)cc3ccccc32)cc1 | -8%
CC(=O)N1CC2(Cc3ccccc31)CN(C(=O)c1cccc(Cl)c1)C2 | -9%
Cn1nccc1C(=O)N1CCC2(CC1)CC(N(Cc1ccc(F)cc1)C1CC1)CCO2 (stereo unspecified) | -22%
Fc1ccccc1-c1cnc2n[nH]c(-c3ccc4c(c3)OCO4)c2n1 | i
COc1ccc(CN2CCc3nc(N4CCN(C)CC4)[nH]c(=O)c3CC2)c(OC)c1 | 37%[5.79 µM]
Cc1c(Cl)cccc1NC(=O)C[C@H]1NC(=O)c2ccccc2NC1=O | -6%
COCCN(Cc1ccccn1)Cc1cc(=O)c2cc(C)cc(C)c2[nH]1 | -18%
CCOCc1nc(C2CCCN(C(=O)c3cccnc3)C2)no1 (stereo unspecified) | 23%
CCc1ccccc1Nc1cc(C(=O)NCCCN(C)C2CCCCC2)c2ccccc2n1 | -15%
c1ccc2c(c1)CCCN2CCCNc1ncncn1 | -15%
COc1cccc(CC(=O)NCC(=O)N2CCCCCCNC(=O)CC2c2ccccc2)c1 (stereo unspecified) | -29%
